Screens (PubChem BioAssay)
Akt phos inh: inhibitors of Akt phosphorylation; hit rate 0.32% among 360,000; AID 651550; Neuro2A IGF-stimulated pAkt S473 HTRF, 20 min; hits give low values; activity change, % for hits at 50 µM; in the data active = activity change below about -80%; inconclusive = mostly about -51% to -80%; also: % is scaled to controls: 0 for no effect and ±100 for the full control effect
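Neuro2A cells (4,500/well, DMEM with 0.5% FBS) were treated with compound at a single 50 µM final concentration, stimulated with 6 nM IGF for 20 min at 37 °C, and lysed. Phospho-Akt Ser473 was read by HTRF as 665/615 ratio ×10^4.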
ClpP mod: qHTS Assay for Activators of ClpP. ATP-dependent Clp protease proteolytic subunit (Bacillus subtilis (strain 168)), P80244. purified B. subtilis ClpP, FRET peptide cleavage, 20 min. Potency, µM (series often up to 57.5 µM), for inactives: at the top dose activity change, negative = active. hit rate 1.9% among 340,000; active = well fitted falling curve with a large enough effect; inconclusive = small, poorly fitted or top-dose-only effect; inactive = no such curve, though single readings can be large or run the other way; also: potency is read from the fitted curve at half-maximal effect; the source files actives as falling curves though it sought activators and does not explain the sign; nearly all actives have a fitted effect of over 65% in size
Target sequence (P80244 whole entry, looked up): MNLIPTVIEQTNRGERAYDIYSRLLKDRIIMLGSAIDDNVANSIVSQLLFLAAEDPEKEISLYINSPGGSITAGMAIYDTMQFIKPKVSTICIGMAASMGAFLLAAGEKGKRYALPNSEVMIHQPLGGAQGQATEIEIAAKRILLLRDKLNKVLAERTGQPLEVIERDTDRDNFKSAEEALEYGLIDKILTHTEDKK
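FRET quenching reversal measured ClpP activation: 10 microg/mL B. subtilis ClpP at pH 8 with the FRET-FV decapeptide, read at 430 nm after 320 nm excitation. The 20-min minus 0-min signal was scaled between DMSO/no-enzyme wells and ADEP (5.8 microM final).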
RXFP1 antagonist: antagonists of human relaxin receptor RXFP1 | Q9HBX9 | AID 1259400 | activity change, negative = inhibition, % at 57.5 µM | hit rate 0.59% among 350,000 | HEK293-RXFP1, relaxin-stimulated cAMP HTRF, 30 min; hits give low values;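 active = activity change of -60% or lower, but not beyond a set lower limit; inconclusive = change between -60% and -40%, or beyond the set limit; inactive = change above -40%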; also: % is scaled to controls: 0 for no effect and ±100 for the full control effect
gsp ag: gsp mutant agonism | Potency, µM (top dose mostly 76.9 µM), for the others: at the top dose activation (cAMP increase), usual class: activators | gsp mutant cells, cAMP HTRF, 30 min | hit rate 0.13% among 340,000; active = well fitted activation curve with a large enough effect; inconclusive = small, poorly fitted or top-dose-only effect, or another doubt; inactive = no such curve, though single readings can be large or run the other way; cell line not stated here;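 also: phosphodiesterase inhibitor Ro 20-1724 added with compounds to block cAMP breakdown; potency is read from the fitted curve at half-maximal effect; nearly all actives have a fitted effect of over 60% in size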
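Cells in DMEM/10% FBS with G418 were pretreated with compounds in DMSO plus […] (300 uM stock) for 30 min at 37C. cAMP was measured by HTRF (cAMP-d2 plus anti-cAMP antibody-K) after 30 min at room temperature.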
RXFP1 agonist: activates the human relaxin receptor RXFP1. hit rate 0.3% among 370,000. Potency, µM (doses to about 57.5 µM), without a hit: top-dose activation, most hits filed as activators. HEK293T-RXFP1 cAMP TR-FRET, 30 min; response scale: percent of porcine relaxin response, buffer zero. AID 2676; active = well fitted activation curve with a large enough effect; inconclusive = small, poorly fitted or top-dose-only effect; also: potency is read from the fitted curve at half-maximal effect; % is scaled to controls: 0 for no effect and ±100 for the full control effect; nearly all actives have a fitted effect of over 60% in size
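HEK293T cells stably expressing RXFP1 were pretreated with the PDE4 inhibitor Ro 20174, exposed to compounds for 30 min at 37C, lysed, and cAMP was read by TR-FRET. Data normalized to buffer (basal) and 29 nM porcine relaxin (100%).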
gsp antagonist: antagonists of gsp mutant (McCune-Albright syndrome) | gsp-mutant cells, cAMP HTRF, 30 min | Potency, µM (titrated, usually from 76.9 µM), inactives show top-dose activity change, negative = inhibition, usual class: inhibitors | hit rate 0.4% among 340,000 | AID 624288; calls by dose curve; cell line not stated here;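 also: intracellular cAMP measured with PDE inhibitor Ro 20-1724 present during compound exposure; potency is read from the fitted curve at half-maximal effect; % is scaled to controls: 0 for no effect and ±100 for the full control effect; nearly all actives have a fitted effect of over 65% in size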
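Cells, 2000/well, grown 16–24 h in DMEM 10% FBS with 0.5 mg/ml G418, then compounds plus […] (300 uM addition stock), 30 min at 37C. cAMP read by HTRF (cAMP-d2 and anti-cAMP antibody-K in lysis buffer) after 30 min RT.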
* hit, by the source's call; i = inactive; ? = inconclusive; . = no result given; [ ] = remark or other dose. Rows were chosen to be rich in hits. Some 2.7% of all compounds tested hit in one or more screens of this group.

SMILES	Akt phos inh	ClpP mod	RXFP1 antagonist	gsp ag	RXFP1 agonist	gsp antagonist
CCCCC/C=C/C1=CC(=O)C[C@H](c2ccc(OC)cc2)C1	i	-2%	.	0%	0%	-7%
Cc1cc2n(n1)C(c1sccc1C)Nc1c(C)cccc1-2 (configuration not stated)	i	28µM*	9	?	0%	?
COc1ccc2c(c1)CCc1c-2n[nH]c1C(=O)O	-111%*	?	-3	-23%	0%	1%
COc1ccc(-c2nnc(-c3cccs3)o2)cc1OC	.	32µM*	2	?	3%	-10%
Cc1cc(C)n2cc(CSc3nncn3C)nc2n1	i	.	6	-7%[15.4 µM]	4%	11%
COCC(C)n1c(SCc2nc3ccccc3c(=O)[nH]2)nc2ccccc2c1=O (configuration not stated)	i	20µM*	-4	-1%[15.4 µM]	0%	12%
COc1ccc(NC(=O)CN2CCCN(S(=O)(=O)c3ccc(Br)cc3)CC2)c(OC)c1	.	-3%	-10	.	-1%	.
Cc1ccc(NC(=O)Cn2c(=O)n(Cc3nc(C)no3)c(=O)c3cc4c(cc32)OCO4)c(C)c1	.	22µM*	-10	.	15%	.
N#Cc1ccc(C23CC4CC(CC(C4)C2)C3)[nH]c1=O	i	16µM*	5	?	0%	9%
COc1ccc(OC)c(-c2csc(NC(=O)C3=COCCO3)n2)c1	i	32µM*	-11	-3%	0%	-18%
O=C(N/N=C/c1cccnc1)c1cc(-c2cccs2)nc2ccccc12	i	25µM*	21	-1%	1%	-2%
c1ccc(-n2cnc3cc(NCc4ccncc4)ccc32)cc1	-103%*	-8%	9	-6%	2%	-13%
COc1cccc(-c2cc3c(-n4cccc4)ncnc3o2)c1	i	14µM*	-6	11%	4%	-31%
Cn1c(=O)c2sccc2n2c(CCCC(=O)N3CCCCC3)nnc12	.	-19%	4	?	18µM*	-4%
CCCCn1cc(S(=O)(=O)c2ccccc2)c(=O)c2cc(F)c(N3CCN(CCC)CC3)cc21	.	-14%	-32	.	0%	.
CN(C)/C=C1\C(=O)ON=C1c1ccccc1	i	.	-20	14%[15.4 µM]	-1%	-8%
CCN(C(=O)COC(=O)c1oc2ccc(OC)cc2c1C)C1CCS(=O)(=O)C1 (configuration not stated)	i	8.9µM*	-20	-5%	2%	10%
CC1CCCCN1Cc1c(O)ccc2c(=O)c(-c3ccc(Cl)cc3)coc12 (configuration not stated)	i	13µM*	?	6%[15.4 µM]	1%	-14%
Cc1ccc(C(C)OC(=O)C2(C)CCC(C(=O)O)C2(C)C)cc1 (configuration not stated)	.	.	-7	.	.	.
Cc1ccc(S(=O)(=O)N2CCN(c3cc(-c4cccs4)nc4ccccc34)CC2)cc1	.	4%	.	.	.	.
Cc1ccc(N(Cc2cccs2)C(=O)C(C)Oc2ccc(Cl)c(C)c2)cc1 (configuration not stated)	.	2%	-100*	.	-2%	.
Cc1ccsc1CN(C)CC(=O)Nc1ccccc1C(=O)NC1CC1	i	?	2	-6%[15.4 µM]	.	-4%
O=C(NC1CCS(=O)(=O)C1)/C(=C/c1ccco1)NC(=O)c1ccccc1 (configuration not stated)	i	.	-72*	?	-2%	0%
Cc1ccc(OCc2cc(=O)n3cc(C)sc3n2)c(NC(=O)c2ccco2)c1	.	-2%	12	.	7%	.
OC1(c2ccccc2)CCNCC1	.	.	-12	.	.	.
SMILES	Akt phos inh	ClpP mod	RXFP1 antagonist	gsp ag	RXFP1 agonist	gsp antagonist
O=C1OCc2cc(NC(=O)C3CCCO3)ccc21 (configuration not stated)	i	-6%	54	5%	0%	11%
COc1ccc(CC(=O)NCCN2CCCC2)cc1	-121%*	-2%	4	15%	-1%	-9%
Cc1ccc2cc(C#N)c(NCc3ccco3)nc2c1	i	25µM*	-16	10%	0%	-20%
COc1cc(CNC(=O)CCC(=O)N2C[C@H]3C[C@H](C2)c2cccc(=O)n2C3)cc(OC)c1OC	i	-1%	.	.	1%	12%
O=C(O)c1ccc(N2C(=O)c3cccc4c(C(=O)O)ccc(c34)C2=O)cc1	i	.	26	20µM*	?	-7%
CC(C)(C)c1cc(NCCCn2ccnc2)n2ncc(-c3ccc(Cl)cc3)c2n1	i	14µM*	18	?	7%	10%
Cc1ccc2cc(C)c(SCC(=O)NCc3ccco3)nc2c1	i	.	-18	2%[15.4 µM]	0%	-16%
O=C(CSc1nc2c([nH]c3ccccc32)c(=O)n1-c1cccc(Cl)c1)NCc1ccccc1	.	?	.	.	0%	.
Cc1ccc2nc(-c3ccccc3)cc(C(=O)NCCCn3ccnc3)c2c1	i	16µM*	-3	21%	1%	1%
COc1ccccc1N1CCN(c2ccnc3cc(Cl)ccc23)CC1	i	.	6	21%	1%	10%
Cc1ccc(C(=O)NCCNc2nc3cc(C)c(C)cc3cc2C)cc1	i	.	-9	22µM*	-1%	3%
COc1ccc(N(CC(=O)NC2CCCCCC2)S(=O)(=O)c2ccc(C)cc2)cc1OC	i	2%	-3	-10%	1%	4%
COc1ccc(COC(=O)c2[nH]c3c(c2C)C(=O)CC(c2ccc(OC)c(OC)c2)C3)cc1 (configuration not stated)	.	-13%	-1	.	0%	.
CN(Cc1ccccc1)C(=O)CCSc1nc(-c2ccc3c(c2)OCO3)cc(C(F)(F)F)n1	i	18µM*	.	-52%	2%	-16%
CCN(CC)C(=O)Cn1cc(C(=O)C(=O)NCc2cccs2)c2ccccc21	i	1%	-32	3%[15.4 µM]	30%	6%
COC(=O)c1cc(C)nc2c1c(=O)nc(SCc1c(C)cc(C)cc1C)n2C1CC1	.	0%	-18	.	3%	.
COC(=O)N/N=C/c1ccc(OS(=O)(=O)c2ccc(C)cc2)c(OC)c1	i	.	-14	-30%[15.4 µM]	0%	-22%
Cc1nn(CC(=O)N2CCOCC2)c(=O)c2ccccc12	i	-3%	15	-6%	0%	6%
Cc1cc(C)nc(Nc2nc(C(N)Cc3ccc(Cl)cc3)cs2)n1 (configuration not stated)	i	0%	.	.	.	.
CCn1cc(S(=O)(=O)c2ccccc2)c(=O)c2cc(F)c(N3CCCCCC3)cc21	.	32µM*	-39	.	0%	.
Cc1ccnc(Nc2nc(-c3ccc(Cl)cc3)cs2)c1	i	.	-3	?	0%	6%
